The text below walks through data of PubChem BioAssay (Tox21).

Values without a mark were called inactive. Results filed as inconclusive are left out. The source made the active and inactive calls. Unless noted, calls come from the whole dose curve; as a rule, active = well fitted curve in the direction sought with a large enough effect in the repeat runs; inconclusive = weak or mixed curves; inactive = no such curve, though single readings can be large; an effect the other way counts as inactive or inconclusive.

The nature of assay [1]: qHTS assay for small molecules that induce genotoxicity in human embryonic kidney cells expressing luciferase-tagged ATAD5 (AID 651632). Note: nearly all actives have a fitted effect of over 15% in size. The essentials:
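Concentration-response screen for ATAD5 upregulation in HEK293T luciferase reporter cells; 16 hr treatment at 37C, then luminescence after 30 min with Amplite at room temperature.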
On the technique in general: Quantitative high-throughput screening tests each substance at several concentrations.

Assay [2] in a line: qHTS assay for small molecule agonists of the p53 signaling pathway - cell viability (AID 651633; calls by dose curve;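 note: p53RE-bla HCT reporter cells with a stable beta-lactamase p53 reporter; series mostly up to about 83 µM; nearly all actives have a fitted effect of over 30% in size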). The essentials:
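p53RE-bla cells, seeded at 4,000 per well and rested 5 h at 37 C/5% CO2, received compounds in DMSO for 16 h at 37 C. CellTiter-Glo was then added, and luminescence was read after 30 min at room temperature to gauge cytotoxicity.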

Assay [3] in a line: qHTS assay for small molecules that induce genotoxicity in human embryonic kidney cells expressing luciferase-tagged ATAD5 - cell viability (AID 651634; calls by dose curve; note: nearly all actives have a fitted effect of over 25% in size). The essentials: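 15.5 hr compound or vehicle exposure of HEK293T cells expressing luciferase-tagged ATAD5 at 37C; live-cell protease activity is read by fluorescence after 30 min of CellTiter-Fluor.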
Assay [4] is described as follows: qHTS assay for small molecule disruptors of the mitochondrial membrane potential (AID 720635). Note: potency is the fitted concentration of half-maximal effect. The method, boiled down:
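HepG2 cells (2,000/well) attached overnight at 37C, then took compound for 1 hr at 37C, 5% CO2. Mito-MPS dye was added for 30 min; fluorescence was read at 490/535 nm (monomers) and 540/590 nm (aggregates).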

Assay [5] is described as follows: qHTS assay to test for compound auto fluorescence at 590 nm (red) in HepG2 cells (AID 720674). The essentials:
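Compound auto-fluorescence is scored relative to Rose Bengal sodium, measured at 540/590 nm in live HepG2 cultures after 1 hr compound contact (37 C, 5% CO2).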

Assay [6] can be described thus: qHTS assay to test for compound auto fluorescence at 535 nm (green) in HepG2 cells (AID 720675).
A short description of assay [7]: qHTS assay to test for compound auto fluorescence at 460 nm (blue) in HEK293 cells (AID 720678). The essentials: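 Cells were seeded and left to adhere for 4-5 hr at 37C. Compounds were then pin-transferred. After an overnight incubation at 37C under 5% CO2, intrinsic fluorescence at 405/460 nm was measured and referenced to triamterene.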
A short description of assay [8]: qHTS assay to test for compound auto fluorescence at 590 nm (red) in HEK293 cells (AID 720679). The essentials: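 Each well held 2,000 HEK293 cells in medium containing 10% dialyzed FBS. Following 4-5 hr attachment at 37C, 23 nL test compound or DMSO was added; plates sat overnight, and red fluorescence (540/590nm) was recorded.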
Assay [9] is described as follows: qHTS assay to test for compound auto fluorescence at 535 nm (green) in HEK293 cells (AID 720680).
A short description of assay [10]: qHTS assay to test for compound auto fluorescence at 460 nm (blue) in HEK293 cell free culture (AID 720681). The method, boiled down:
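Test compounds were pinned into cell-free culture medium (DMEM with 10% FBS) and fluorescence was read directly at Ex/Em 405/460 nm. Signals were expressed as fluorescence equivalents of triamterene, with DMSO vehicle as control.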

Assay [11] can be described thus: qHTS assay to test for compound auto fluorescence at 535 nm (green) in HEK293 cell free culture (AID 720682). The method, boiled down: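 Compounds were pin-transferred into cell-free DMEM with 10% FBS, and green fluorescence was read at excitation 485 nm and emission 535 nm. Intensities were expressed as fluorescein-equivalent values.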
Assay [12] in a line: qHTS assay to test for compound auto fluorescence at 590 nm (red) in HEK293 cell free culture (AID 720683). The essentials:
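Tox21 10K library compounds were pinned into cell-free DMEM with 10% FBS and fluorescence was read at excitation 540 nm. Activity is expressed as Rose Bengal sodium equivalency.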

Assay [13] in a line: qHTS assay to test for compound auto fluorescence at 590 nm (red) in HepG2 cell free culture (AID 720684). The method, boiled down:
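Ex 540 / Em 590 nm read of compound in cell-free MEM (10% FBS). Rose Bengal sodium reference.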

Assay [14] is described as follows: qHTS assay to test for compound auto fluorescence at 460 nm (blue) in HepG2 cell free culture (AID 720685). The essentials:
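Cell-free plates of MEM plus 10% FBS received 23 nL compound or DMSO vehicle; blue-channel (405/460 nm) intensity scored against triamterene as reference fluorophore.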

Assay [15] is described as follows: qHTS assay to test for compound auto fluorescence at 535 nm (green) in HepG2 cell free culture (AID 720686).
Assay [16] in a line: qHTS assay to test for compound auto fluorescence at 460 nm (blue) in HepG2 cells (AID 720687). The essentials:
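Cells (2,000/well in MEM with 10% FBS) attached overnight at 37 C, then were exposed to compound or DMSO for 1 hr at 37 C, 5% CO2. Fluorescence read at Ex/Em 405/460 nm, expressed as triamterene-equivalent signal.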

The target of assay [17] is Glucocorticoid receptor (Homo sapiens) (UniProt P04150). The assay is described as follows: qHTS assay to identify small molecule agonists of the glucocorticoid receptor (GR) signaling pathway (AID 720691; active = well fitted activation curve with a large enough effect in the signal ratio in the repeat runs, not every such curve was filed as active; the % refers to the signal ratio). The essentials:
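Measures GR pathway activation through a GRE-beta-lactamase reporter stably integrated in HeLa cells, with 18 h compound treatment at 37 C and fluorescence detection using a FRET substrate.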

Assay [18] can be described thus: qHTS assay for small molecule disruptors of the mitochondrial membrane potential - cell viability (AID 720634; calls by dose curve;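 note: human HepG2 liver cancer cells; series mostly up to about 83 µM; nearly all actives have a fitted effect of over 20% in size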). The essentials: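 In this qHTS format, HepG2 cells plated overnight were pinned with compound, incubated 1 hr, and assayed for ATP luminescence with CellTiter-Glo after m-MPI dye addition.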
The target in assay [19] is Glucocorticoid receptor (Homo sapiens) (UniProt P04150). Kind of assay: qHTS assay to identify small molecule antagonists of the glucocorticoid receptor (GR) signaling pathway (AID 720692; active = well fitted inhibition curve with a large enough effect in the signal ratio in the repeat runs, not every such curve was filed as active; the % refers to the signal ratio; note: potency is the fitted concentration of half-maximal effect). The method, boiled down:
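Tox21 10K library screened in concentration-response for blockade of dexamethasone (5 nM final)-induced GRE-bla reporter activity in HeLa cells; 18 h treatment, fluorescence read.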

Chain of Glucocorticoid receptor (Homo sapiens) (P04150 whole entry, looked up): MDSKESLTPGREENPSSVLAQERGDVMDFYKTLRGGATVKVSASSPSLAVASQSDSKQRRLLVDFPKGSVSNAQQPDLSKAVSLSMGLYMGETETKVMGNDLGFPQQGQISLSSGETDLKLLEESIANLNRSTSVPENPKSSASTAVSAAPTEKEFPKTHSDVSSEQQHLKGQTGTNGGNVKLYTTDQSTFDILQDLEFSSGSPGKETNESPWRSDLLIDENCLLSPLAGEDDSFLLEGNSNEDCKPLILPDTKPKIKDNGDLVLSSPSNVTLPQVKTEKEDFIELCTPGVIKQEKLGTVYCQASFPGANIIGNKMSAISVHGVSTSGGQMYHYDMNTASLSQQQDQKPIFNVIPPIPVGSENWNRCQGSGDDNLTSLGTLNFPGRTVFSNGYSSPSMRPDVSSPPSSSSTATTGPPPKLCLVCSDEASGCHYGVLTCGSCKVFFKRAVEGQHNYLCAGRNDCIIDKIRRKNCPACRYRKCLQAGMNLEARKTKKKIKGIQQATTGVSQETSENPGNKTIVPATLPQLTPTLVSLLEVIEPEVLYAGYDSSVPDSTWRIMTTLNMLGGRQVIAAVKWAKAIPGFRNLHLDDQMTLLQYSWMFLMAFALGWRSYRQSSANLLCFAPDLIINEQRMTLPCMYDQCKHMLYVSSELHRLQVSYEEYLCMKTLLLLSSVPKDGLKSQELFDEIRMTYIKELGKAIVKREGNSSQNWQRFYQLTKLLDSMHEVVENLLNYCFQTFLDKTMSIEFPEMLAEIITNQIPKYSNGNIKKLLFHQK

For the molecule `O=C(OC1CCCCC1)c1ccccc1C(=O)OC1CCCCC1`, the Potency result in [1], in assay [2] and in assay [3] was “inactive” in each case. Besides, in [4], the Potency is 28.8 µM (active). In addition, the molecule was called inactive in assay [5], in assay [6], in assay [7], in assay [8], in [9] and in [10]. Also, the molecule was classed as inactive in [11], in [12], in assay [13], in assay [14], in [15] and in assay [16]. In addition, in [17], the molecule was classed as inactive.
On to `CC(=O)[C@H]1CC[C@H]2[C@@H]3CC[C@H]4C[C@](C)(O)CC[C@]4(C)[C@H]3CC[C@]12C`, for which the Potency result in [1], in [2], in assay [3], in [18] and in assay [19] was “inactive” each time. Also, the molecule was called inactive in [5], in [6], in assay [7], in assay [8], in [9] and in assay [10]. The molecule was called inactive in [11], in [12], in assay [13], in [14], in assay [15] and in [16]. Moreover, the molecule was called inactive in [17].
On to `c1cc2ccc3cccc4ccc(c1)c2c34`, for which the Potency entry in assay [1], in assay [2] and in [3] was “inactive” throughout. Moreover, the call in assay [5], in assay [6], in assay [7], in assay [8], in assay [9] and in [10] was inactive. Moreover, the call in assay [11], in assay [12], in assay [13], in assay [14], in [15] and in [16] was inactive.
In the case of `CC(C)(C)C(O)C(Oc1ccc(Cl)cc1)n1cncn1` (stereo not given), in [1], the Potency result was “inactive”. Moreover, the molecule was classed as inactive in assay [5], in assay [6], in assay [8], in assay [9], in assay [10] and in assay [11]. Moreover, the outcome in [12], in [13], in assay [14], in assay [15] and in assay [16] was inactive.
As for `CS/C(C)=N/OC(=O)N(C)SN(C)C(=O)O/N=C(\C)SC`, the Potency result in [1], in assay [2], in [18] and in assay [4] was “inactive” throughout. For the same molecule, the result in assay [5], in [6], in assay [7], in [8], in assay [9] and in assay [10] was inactive. Further, the molecule was classed as inactive in assay [11], in assay [12], in assay [13], in assay [14], in [15] and in [16]. The molecule was called inactive in [17].
`Cl/C=C\C[N+]12CN3CN(CN(C3)C1)C2`: the Potency entry in [2], in [3], in assay [18] and in [4] was “inactive” in each case. In addition, the call in [5], in assay [6], in [7], in assay [8], in assay [9] and in assay [10] was inactive. The molecule was classed as inactive in assay [11], in [12], in assay [13], in assay [14], in assay [15] and in assay [16].
Take `CC(C)O.CC(C)O.OCCN(CCO)CCO.OCCN(CCO)CCO.[Ti]`: the Potency entry in [3] is “inactive”. Further, the outcome in [5], in assay [6], in assay [7], in [8], in assay [9] and in assay [10] was inactive. For the same molecule, the outcome in assay [11], in [12], in [13], in assay [14], in assay [15] and in assay [16] was inactive.
Regarding `OC(c1ccc(Cl)cc1)(c1ccc(Cl)cc1)c1cccnc1`, the Potency result in assay [1], in [3] and in assay [18] was “inactive” each time. Also, the Potency is 54.5 µM (active) in assay [4] and 49 µM (active) in assay [19]. Besides, the molecule was classed as inactive in [5], in [6], in [7], in [8], in [9] and in assay [10]. Moreover, the result in assay [11], in assay [12], in assay [13], in assay [14], in [15] and in assay [16] was inactive.
